Structures are written as SMILES. Inconclusive results are not listed. A number with no mark means an inactive call. The source made the active and inactive calls. Calls follow the shape of the dose curve; as a rule, active = well fitted curve in the direction sought with a large enough effect; inconclusive = small, poorly fitted or top-dose-only effect, or another doubt; inactive = no such curve, though single readings can be large; an effect the other way counts as inactive or inconclusive. Square brackets hold non-standard residues; d marks the D form. Peptide text beside a SMILES is read from it. * marks the point of attachment. PhLac = O=C(O)[CH](O)Cc1ccccc1; AMC = Cc1cc(=O)oc2cc(N*)ccc12; NMeV = CN[CH](C(=O)O)C(C)C; Cbz = O=C(OCc1ccccc1)*

This note sets out measurements from PubChem BioAssay (NCATS).

Assay [1] deals with Cellular tumor antigen p53 (Homo sapiens) (UniProt P04637). As to the kind of experiment: Primary qHTS for small molecule compounds that upregulate eGFP-tagged delta133p53alpha (in N-terminal) cells. (AID 2060322). Also: nearly all actives have a fitted effect of over 75% in size. Also: potency is read from the fitted curve at half-maximal effect.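 As to activation: cells pre-induced with doxycycline then dosed without doxycycline; series mostly up to about 56 µM; 0% = DMSO vehicle and 100% = reference activator.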 To be noted: NCI-H358 eGFP-delta133p53alpha fluorescence, 24 h; activation: stronger effect = higher value. An outline of the steps:
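NCI-H358 cells pre-induced 24 h with 10 ng/ml doxycycline for eGFP-delta133p53alpha, plated dox-free and exposed 24 h at 37C to titrated compounds. Fixed, Hoechst-stained; gated GFP peak intensity by laser scanning cytometry, normalized to DMSO (0%) and 57.5 uM 5-azacytidine (100%).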

The target in assay [2] is Aldehyde dehydrogenase, mitochondrial (Homo sapiens) (UniProt P05091). The experiment in a line: qHTS for Inhibitors of the Aldehyde Dehydrogenase Family (ALDH2) Primary screen (AID 2061308).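 Also: plate controls were vehicle for no effect and reference inhibitor for full effect; nearly all actives have a fitted effect of over 55% in size.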
Assay [3] deals with Retinaldehyde dehydrogenase 3 (Homo sapiens) (UniProt P47895). The experiment in a line: qHTS for Inhibitors of the Aldehyde Dehydrogenase Family (ALDH1A3) Primary screen (AID 2061315). Also: potency is read from the fitted curve at half-maximal effect.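 As to activity change, negative = inhibition: plate controls were DMSO vehicle for no effect and reference inhibitor for full effect.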 In general terms: Quantitative high-throughput screening tests each substance at several concentrations.

Chain of Cellular tumor antigen p53 (Homo sapiens) (P04637 whole entry, looked up): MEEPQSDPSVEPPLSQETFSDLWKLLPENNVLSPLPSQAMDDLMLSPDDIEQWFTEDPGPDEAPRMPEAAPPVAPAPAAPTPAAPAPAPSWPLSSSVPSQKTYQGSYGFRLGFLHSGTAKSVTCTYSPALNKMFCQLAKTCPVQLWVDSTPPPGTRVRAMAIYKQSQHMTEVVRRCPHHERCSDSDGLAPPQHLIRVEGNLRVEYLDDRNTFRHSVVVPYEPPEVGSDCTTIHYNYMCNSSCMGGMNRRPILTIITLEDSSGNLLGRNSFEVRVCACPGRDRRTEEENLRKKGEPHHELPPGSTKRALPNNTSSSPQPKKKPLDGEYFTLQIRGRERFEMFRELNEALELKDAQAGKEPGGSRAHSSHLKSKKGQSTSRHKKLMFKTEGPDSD

Consider `CC1CCC2C(C)(C)C(O)CCC2(C)C12Cc1c(O)cc3c(c1O2)CN=C3N` (stereo not drawn), for which the activation in assay [1] is 12.5%. In addition, the Potency entry in assay [2] and in assay [3] was “inactive” each time.

Take `CC1C2=CC(=O)OC2(O)CC2C1CCC1C(C)(C)CCC(O)C21C` (stereo not drawn): the activation in assay [1] was 0.763%. In addition, the Potency entry in assay [2] and in assay [3] was “inactive” each time.

Consider `CC1(C)C2CC[C@]3(C)C(C(=O)C=C4[C@H]5C[C@@](C)(C(=O)O)CC[C@]5(C)CC[C@]43C)[C@@]2(C)CC[C@@H]1O` (stereo partly drawn), for which, in assay [1], the activation is 6.87%. Further, the Potency entry in assay [2] and in assay [3] was “inactive” in each case.

On to `C/C(=N\O)c1ccc(OCC(=O)N2CCCCC2)cc1`, for which the activation in assay [1] was 3.35%. Moreover, the Potency entry in assay [2] and in assay [3] was “inactive” in each case.

For the molecule `C=C1CC2C(C)(CCC(=O)O)C(C(C)(C)O)CCC2(C)C2C(=O)OC(C)(C(=O)OC)C(=O)C12C` (stereo not drawn), the activation in assay [1] was 10.7%. For the same molecule, the Potency result in assay [2] and in assay [3] was “inactive” each time.

Regarding `CC(C)(C)c1ccc(-c2nc3ccccc3[nH]2)cc1`, the activation in assay [1] was -14.3%. The Potency result in assay [2] was “inactive”. In addition, the Potency in assay [3] was 8.91 µM (active).

For `C=C(CO[C@@H]1O[C@H](CO[C@@H]2OC[C@](O)(CO)[C@H]2O)[C@@H](O)[C@H](O)[C@H]1O)C1Cc2cc(C(C)=O)ccc2O1` (stereo partly drawn), the activation in assay [1] was -12.2%. In addition, the Potency result in assay [2] and in assay [3] was “inactive” in each case.

Take `COc1cc(O)cc(C)c1C(=O)O[C@H]1[C@@H](O)[C@@H](n2ccc(=O)[nH]c2=O)O[C@@H]1CO`: in assay [1], the activation was -9.16%. The Potency result in assay [2] and in assay [3] was “inactive” in each case.

In the case of `CC1(C)[C@@H]2CC=C(CO[C@@H]3O[C@H](CO[C@@H]4OC[C@H](O)[C@H](O)[C@H]4O)[C@@H](O)[C@H](O)[C@H]3O)[C@H]1C2`, the activation in assay [1] is -4.46%. Also, the Potency result in assay [2] and in assay [3] was “inactive” in each case.

For `CC1(C)O[C@H]2CC(=O)OC[C@@]23C1=C(O)C(=O)[C@]1(C)C3CC[C@@]2(C)[C@H](c3ccoc3)OC(=O)[C@H]3O[C@]321` (stereo partly drawn), the activation in assay [1] is -13%. The Potency entry in assay [2] and in assay [3] was “inactive” each time.

On to `COc1ccccc1-c1c[nH]c2ncc(-c3cncc(C(=O)N(C)C)c3)cc12`, for which, in assay [1], the Potency was 21.3 µM (active). Besides, the Potency entry in assay [2] and in assay [3] was “inactive” throughout.

As for `O=C(Nc1nc2cc(C(F)(F)F)cc(NC3CC3)n2n1)c1cccnc1`, in assay [1], the Potency is 4.78 µM (active). Also, the Potency entry in assay [2] and in assay [3] was “inactive” throughout.

Regarding `Cc1cc(=O)oc2cc(NC(=O)[C@H](CCC(=O)O)NC(=O)[C@H](CC(C)C)NC(=O)[C@H](CC(C)C)NC(=O)OCc3ccccc3)ccc12` (Cbz-Leu-Leu-Glu-{AMC}), the activation in assay [1] was 2.33%. Also, the Potency entry in assay [2] and in assay [3] was “inactive” in each case.

In the case of `C[C@H]1CC[C@H]2[C@@H](C=C[C@@](C)(O)[C@]2(C)C(=O)CCO)C1`, the activation in assay [1] was -9.16%. Besides, the Potency result in assay [2] and in assay [3] was “inactive” in each case.

With `CC/C=C\CC1C(=O)C=CC1(CCCCCCCC(=O)O)OC(C)=O` (stereo not drawn), the activation in assay [1] is -22.9%. Besides, the Potency entry in assay [2] and in assay [3] was “inactive” throughout.

Take `CC(C)C(C(=O)N1CCCC1C(=O)O)N(C)C(=O)C(O)Cc1ccccc1` (stereo not drawn) (H-[PhLac]-[NMeV]-Pro-OH; configuration not given here): the activation in assay [1] was 22.3%. Besides, the Potency result in assay [2] and in assay [3] was “inactive” in each case.

On to `CC1OC(OC2CCC3(C)C(CCC4(C)C3C=CC35OCC6(CCC(C)(C)CC63)CCC45C)C2(C)CO)C(OC2OC(CO)C(O)C(O)C2O)C(O)C1OC1OC(CO)C(O)C(O)C1O` (stereo not drawn), for which, in assay [1], the activation was 14.3%. Besides, the Potency result in assay [2] and in assay [3] was “inactive” throughout.

As for `CC1CCCCN1S(=O)(=O)c1ccc(N2CCCC2=O)cc1` (stereo not drawn), in assay [1], the activation is 2.86%. The Potency entry in assay [2] and in assay [3] was “inactive” in each case.

For the molecule `CC(O)C/C=C/C=C/C(=O)OC1C=C2COC(=O)C2(O)C2(C)CCCC(C)(C)C12` (stereo not drawn), in assay [1], the activation was 5.34%. For the same molecule, the Potency entry in assay [2] and in assay [3] was “inactive” throughout.

For `CCOC(=O)c1ccc(OCCC2CCN(c3ccc(C)nn3)CC2)cc1`, in assay [1], the activation is -17.9%. In addition, the Potency entry in assay [2] and in assay [3] was “inactive” each time.

For `O=C(O)c1cccc(C(=O)CCC2OC(n3cnc4c(=O)[nH]cnc43)C(O)C2O)c1` (stereo not drawn), the activation in assay [1] is 15.3%. Also, the Potency entry in assay [2] and in assay [3] was “inactive” each time.

On to `C=C[C@@H]1[C@H](O[C@@H]2O[C@H](CO)[C@@H](O)[C@H](O)[C@H]2O)OC=C(C(=O)O)[C@H]1CCOC(=O)/C=C/c1ccc(O)c(O)c1`, for which the activation in assay [1] is -7.63%. Further, the Potency entry in assay [2] and in assay [3] was “inactive” in each case.

Consider `CSCC[C@H](NC(=O)[C@H](CO)NC(=O)[C@H](CCC(=O)O)NC(C)=O)C(=O)N[C@H](C=O)CC(=O)O` (Ac-ESMD-aldehyde), for which, in assay [1], the activation is 12.3%. The activity change, negative = inhibition is -17.2% [at 11.2 µM] in assay [2] and -13.4% [at 11.2 µM] in assay [3].

In the case of `C=C(C)C(=O)OC1CC(CO)CCC/C(CO)=C/C2OC(=O)C(=C)C21` (stereo not drawn), the Potency in assay [1] was 14.8 µM (active). The Potency entry in assay [2] and in assay [3] was “inactive” throughout.

Turning to `CC1COC(Nc2ccc3ncnc(Nc4ccc(OCc5nccs5)c(Cl)c4)c3c2)=N1` (stereo not drawn), the activation in assay [1] was 13.4%. Also, the Potency result in assay [2] and in assay [3] was “inactive” each time.

For the molecule `CC1OC(OC2C(OC3C(O[C@H]4CC[C@@]5(C)C(CC[C@]6(C)C5C(=O)CC5=C7CC(C)(C)CC(O)[C@]7(C)CC[C@]56C)C4(C)C)OC(C(=O)O)C(O)C3O)OCC(O)C2O)C(O)C(O)C1O` (stereo partly drawn), the activation in assay [1] is -11.5%. In addition, the Potency entry in assay [2] and in assay [3] was “inactive” throughout.
